# This is a sample that favours compounds with a hit; in the whole collection about 12% have one here.
# Sfp inh: inhibitors of Bacillus subtilis Sfp phosphopantetheinyl transferase. 310,000 tested, 3.5% active. Potency, µM, without a hit: largest response in the series, negative = inhibition, actives largely listed as inhibitors. Biochemical Sfp PPTase activity, qHTS;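 also: the enzyme is Sfp with the accession as filed and its product quenches rhodamine fluorescence; 0% = enzyme reaction without inhibitor and -100% = no enzyme wells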
#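 After 15 min at room temperature with compound, 15 nM Sfp received 5 uM rhodamine-CoA plus 12.5 uM BHQ-2-ybbR (50 mM Hepes pH 7.6, 10 mM MgCl2). Rate came from the fluorescence difference over 30 min, ex 525/em 598 nm.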
# JMJD2A Tudor: blocks the human JMJD2A Tudor domain | O75164 | AlphaScreen JMJD2A-Tudor / H3K4me3 peptide binding | Potency, µM (series often up to 114 µM), for inactives: top-dose activity change, negative = inhibition, hits mostly inhibitors | 390,000 tested, 4.4% active; also: % is scaled to controls: 0 for no effect and ±100 for the full control effect; nearly all actives have a fitted effect of over 50% in size
# HP1b binding inh: inhibitors of HP1-beta chromodomain binding to methylated histone tails | P83916 | AlphaScreen HP1-beta / biotin-H3K9me3 peptide binding | Potency, µM (doses to about 114 µM), inactives show at the top dose activity change, negative = inhibition, most hits filed as inhibitors | 390,000 tested, 0.56% active | AID 540317; also: nearly all actives have a fitted effect of over 70% in size
# Target sequence (P83916 whole entry, looked up): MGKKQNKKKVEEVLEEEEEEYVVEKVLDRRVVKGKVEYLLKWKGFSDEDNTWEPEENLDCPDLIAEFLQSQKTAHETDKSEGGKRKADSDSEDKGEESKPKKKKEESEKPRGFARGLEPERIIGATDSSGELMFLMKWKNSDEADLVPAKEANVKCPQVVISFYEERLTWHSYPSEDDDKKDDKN
#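 AlphaScreen: HP1-beta (50 nM) preformed 30 min with biotin-H3(1-18)K9me3 peptide (50 nM) in PBS pH 7.4, 0.01% Tween-20. Compound added for 30 min at RT, then streptavidin donor/nickel chelate acceptor beads (10 ug/mL) for 30 min.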
# G9a block: G9a (human) methyltransferase inhibition | 350,000 tested, 8.8% active | Q96KQ7 | AID 504332 | G9a H3K9 monomethylation, AlphaScreen, 2 h | Potency, µM (series often up to 102 µM), for the others: at the highest dose activity, negative = inhibition, most hits filed as inhibitors; also: % is scaled to controls: 0 for no effect and ±100 for the full control effect; nearly all actives have a fitted effect of over 75% in size
# Target sequence (Q96KQ7 913-1193 limits assumed): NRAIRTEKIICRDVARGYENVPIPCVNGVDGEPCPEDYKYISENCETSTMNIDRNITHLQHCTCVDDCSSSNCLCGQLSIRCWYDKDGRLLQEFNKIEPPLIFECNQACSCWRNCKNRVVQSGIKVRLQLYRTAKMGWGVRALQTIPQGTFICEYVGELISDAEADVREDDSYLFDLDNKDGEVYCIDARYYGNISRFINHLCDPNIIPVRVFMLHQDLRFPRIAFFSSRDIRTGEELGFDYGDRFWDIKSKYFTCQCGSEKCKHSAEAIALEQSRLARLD
#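 Methyltransferase reactions run at room temperature for 2 h (20 nM enzyme, 500 nM biotin-H3K9 peptide, 20 uM SAM) after a 15 min compound preincubation; product detected by AlphaScreen beads and anti-H3K9me1 antibody.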
# BAZ2B inh: blocks human BAZ2B | Q9UIF8 | AlphaScreen BAZ2B-H3K14Ac peptide displacement | Potency, µM (highest dose often 114 µM), inactives show top-dose activity change, negative = inhibition, most hits filed as inhibitors | 360,000 tested, 4.4% active | AID 504333; also: % is scaled to controls: 0 for no effect and ±100 for the full control effect; nearly all actives have a fitted effect of over 60% in size
#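 BAZ2B (50 nM) with biotin-H3(5-23)K14Ac peptide (50 nM) in PBS pH 7.4, 0.01% Tween-20, preformed 30 min, then compound 30 min at room temperature; top concentration 110uM. AlphaScreen streptavidin donor/nickel chelate acceptor beads (10 ug/mL final), 20 min dark, signal read.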
# Starred values were filed as active, the others as inactive; ? = inconclusive; . = no result shown; [ ] = remark or other dose. Calls follow the shape of the dose curve; as a rule, active = well fitted curve in the direction sought with a large enough effect; inconclusive = small, poorly fitted or top-dose-only effect, or another doubt; inactive = no such curve, though single readings can be large; an effect the other way counts as inactive or inconclusive. Potency is read from the fitted curve at half-maximal effect.
SMILES,Sfp inh,JMJD2A Tudor,HP1b binding inh,G9a block,BAZ2B inh
OCC1OC(C#Cc2ccccc2)C=CC1OCc1ccccc1 (configuration not stated),-0.7%,.,.,.,.
Cc1ccc2oc(=O)c3cc(C(=O)Nc4cccc(C#N)c4)sc3c2c1,.,2.7%,43.7%,-0.2%[59 µM],-30.0%
CCC(=O)Oc1ccc(C(CC)C(CC)c2ccc(OC(=O)CC)cc2)cc1 (configuration not stated),20.2%,14.5%,61.8%,6.7%,8.7%
COC(=O)c1cc(NS(=O)(=O)c2cc(Br)cc3c2N(C(C)=O)CC3)cc(C(=O)OC)c1,.,4.5%,36.6%,-14.0%[59 µM],70.8µM*
COc1ccc(-c2ccc([C@H]3[C@H]4C=CC[C@@H](C)[C@@H]4C(=O)N3Cc3ccccc3)c(F)c2)cc1OC,22.4µM*,-31.2%,12.9%,?,-26.3%
CCCC(=O)N(c1ccc2oc(C)c(C(C)=O)c2c1)S(=O)(=O)c1ccc(C(=O)O)cc1,12.2%,-14.4%,-3.2%,35.5µM*,-1.5%
O=C(Nc1ccccc1C(F)(F)F)NC1(C(=O)N2CCOCC2)CCCCC1,.,8.91µM*,-38.1%[57 µM],.,.
Nc1ccc(N2CCCCCC2)cc1,8.91µM*,.,.,3.55µM*,31.6µM*
COc1ccc(S(=O)(=O)Nc2ccccc2C(=O)Nc2nc(-c3ccc(F)cc3)cs2)cc1OC,6.6%,?,-21.1%,?,?
Cc1ccccc1CNC(=O)c1ccc2nc(N3CCOCC3)sc2c1,12.0%,?,45.2%,-10.5%,-5.4%
COc1ccc(C(=O)OCCN2CCOCC2)cc1,28.3%,2.5%,25.5%,10.2%[59 µM],10.7%
Cc1ccc(-n2c(SCC(N)=O)nnc2-c2ccccn2)cc1,-2.0%,?,36.1%,11.3%[12.7 µM],25.1µM*
CCOc1ccc(C2CC(=O)c3c([nH]c(C(=O)OC4CCCCCC4)c3C)C2)cc1 (configuration not stated),.,-0.4%,14.5%,6.8%[59 µM],-6.3%
COc1cc(/C=N/N2CCN(Cc3ccc(C)cc3)CC2)cc(OC)c1O,-82.7%,39.8µM*,?,.,56.2µM*
Cc1cnc(C(=O)Nc2nnc(C)s2)cn1,79.4µM*,1.12µM*,32.6%,2µM*,?
CCOC(=O)C1CCCN(C(=O)CCCn2nnnc2CN2CCOCC2)C1 (configuration not stated),7.2%,11.6%,31.9%,1.4%[12.7 µM],1.7%
COc1ccc(CN2CCC(N(CCc3ccccc3)Cc3ccccc3)CC2)c(OC)c1,39.8µM*,3.16µM*,?,?,39.8µM*
Cc1noc(C)c1COc1ccc(C(=O)NCC(c2c(F)cccc2Cl)N(C)C)cc1 (configuration not stated),.,-9.0%,21.9%,-43.5%,1.2%
COc1ccc(C)cc1NC(=O)C(c1ccccc1)N1CCN(CC(=O)NC2CC2)CC1 (configuration not stated),.,-17.9%,18.2%,?,-22.8%
CC(C)CC(=O)c1c(O)c(C=O)c(O)c2c1O[C@@]1(C)[C@@H](C2)C[C@H]2C[C@@H]1C2(C)C,.,16.2%,65.6%,.,.
CNC(=O)c1[nH]cnc1C(=O)Nc1cccc(OC)c1,-23.8%,-25.8%,16.3%,?,50.1µM*
Cc1csc(NC(=O)CSc2ccccc2F)n1,11.9%,-15.9%,25.2%,0.8%,-2.3%
COC(=O)c1ccccc1NC(=O)Cc1noc2ccc(C)cc12,.,-28.6%,0.2%,-2.0%[59 µM],-12.5%
O=c1c2ccccc2c2ccccc2c(=O)n1-c1ccccc1,12.5%,-3.6%,7.3%,50.1µM*,-25.0%
NC(C(=O)O)[C@H](O)C(=O)O (some centres not stated),56.2µM*,.,.,5.8%[59 µM],.
Cc1ccccc1CN(CC1CCC(C(=O)O)CC1)C(=S)Nc1ccccc1F (configuration not stated),-15.5%,-2.1%,32.5%,-10.2%,10.0%
Cc1ccc(NC(=O)CC(O)(C(F)(F)F)C(F)(F)F)cc1,14.8%,45.2%,44.0%,13.1%,8.6%
Nc1ccc2nc(-c3ccccn3)[nH]c2c1,5.3%,?,25.2%,?,44.7µM*

# Compound activity (PubChem BioAssay)
